Laboratory results published in PubChem BioAssay (NCATS).
“And” between values parts separate entries of the source, which are not always exact repeats. Equal values may be shown once. Records with an inconclusive call do not appear. Unmarked numbers belong to inactive results. The source made the active and inactive calls. Calls follow the shape of the dose curve; as a rule, active = well fitted inhibition curve with a large enough effect; inconclusive = small, poorly fitted or top-dose-only effect; inactive = flat fitted curve, though single readings scatter.

Assay: P-glycoprotein substrates identified in KB-8-5-11 adenocarcinoma cell line, qHTS therapeutic library screen (AID 1346987); also: nearly all actives have a fitted effect of over 65% in size
Conditions: KB-8-5-11 (P-gp overexpressing) viability, CellTiter-Glo, 72 h; series mostly up to 44.5 µM; activity change, negative = cytotoxicity: at the top concentration
Procedure, shortened: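 Human cervical adenocarcinoma KB-8-5-11 cells, selected in colchicine to over-express P-gp and assayed without it, were exposed for 72 h to titrated compounds. An ATP-based luminescent viability signal gave AC50.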
% is scaled to controls: 0 for no effect and ±100 for the full control effect; potency is read from the fitted curve at half-maximal effect.

Compound | activity change, negative = cytotoxicity [%] | outcome | Potency
N[C@@]1(C(=O)O)CS(=O)(=O)[C@H]2[C@H](C(=O)O)[C@H]21 | -20.2 | – | –
CC(=Cc1ccccc1)C=C1SC(=S)N(CC(=O)O)C1=O | – | inactive | –
CC1(C)O[C@H]2C[C@@H]3[C@H]4CCC5=CC(=O)C=C[C@]5(C)[C@@]4(F)[C@@H](O)C[C@]3(C)[C@]2(C(=O)CO)O1 | – | inactive | –
C[N+]1(C)[C@@H]2CC(OC(=O)[C@H](CO)c3ccccc3)C[C@H]1[C@H]1O[C@@H]12 (some centres undefined) | – | inactive | –
COc1cc(NC(=O)c2ccc(-c3ccc(Cl)cc3)o2)cc(OC)c1 | 2.17 | – | –
CN[C@@H](C)C(=O)N[C@H]1CN(C(=O)CC(C)C)CC[C@H]2CC[C@@H](C(=O)NC(c3ccccc3)c3ccccc3)N2C1=O | – | – | inactive
O=C1NC(=O)C(=Cc2ccc3c(c2)OC(F)(F)O3)S1 | -15.6 | – | –
COc1ccc2cccc(CCNC(C)=O)c2c1 | 7.65 | – | –
CC(=O)Nc1ccc([C@H](C)C(=O)Nc2ncc(C(C)C)s2)cc1 | – | – | 3.72 µM (active) and 3.66 µM (active)
CCC(CC)[C@H](NC(C)=O)[C@@H]1[C@H](O)[C@@H](C(=O)O)C[C@@H]1N=C(N)N | -9.48 | – | –
CC=CC(=O)N(CC)c1ccccc1C | 3.25 | – | –
COC1CCC(N(C(=O)C2CCC(C)CC2)c2cc(C3=CCCCC3)sc2C(=O)O)CC1 (centres undefined) | -1 | – | –
C[C@]12CCC3c4ccc(O)cc4CCC3C1CCC2=O (some centres undefined) | -10.6 | – | –
CC(C)n1nc(-c2ccc3oc(N)nc3c2)c2c(N)ncnc21 | – | – | 1.3 nM (active) and 32.6 nM (active)
COCCOC(=O)C1=C(C)NC2=C(C(=O)CC(c3ccccc3OC)C2)C1c1cccc(O)c1 (centres undefined) | – | – | inactive
COc1ccc(-c2coc3cc(O)ccc3c2=O)cc1 | 4.99 | – | –
Cn1cc(C=C2C(=O)Nc3cccnc32)c2ccccc21 | 0.786 | – | –
CC(C)C(=O)Oc1ccc(CO)cc1[C@H](CCN(C(C)C)C(C)C)c1ccccc1 | – | – | inactive
CON=C(C(=O)N[C@@H]1C(=O)N2C(C(=O)OCOC(=O)C(C)(C)C)=C(C=Cc3scnc3C)CS[C@H]12)c1csc(N)n1 | 1.76 | – | –
COc1ccc2c(Oc3ccc(NC(=O)c4c(C)n(CC(C)(C)O)n(-c5ccccc5)c4=O)nc3)ccnc2c1 | 4.07 | – | –
C[C@@H](O)[C@H]1C(=O)N2C(C(=O)O)=C(S[C@@H]3CN[C@H](C(=O)N(C)C)C3)[C@H](C)[C@H]12 | -1.23 | – | –
CCc1ccc(C=C2SC(=S)NC2=O)cc1 | -25.7 | – | –
C[C@]12CC[C@@H]3c4ccc(O)cc4C[C@@H](CCCCCCCCCS(=O)CCCC(F)(F)C(F)(F)F)[C@H]3[C@H]1CC[C@H]2O (some centres undefined) | -8.39 | – | –
CC(C)(C)OC(=O)N[C@H]1CCCCCC=C[C@@H]2C[C@@]2(C(=O)NS(=O)(=O)C2CC2)NC(=O)[C@@H]2C[C@@H](OC(=O)N3Cc4cccc(F)c4C3)CN2C1=O | 5.97 | – | –
